Publication PMC11006913
Numbering of substitutions follows the chain as printed.

Tests used:
Experiment in all cases: PBM; 200 nM protein, PBS
Conditions in all cases: dsDNA, one strand shown
[1] = molecular target: T1, SIX6 (Homo sapiens, UniProt O95475 114-200, L167I)
T1 sequence: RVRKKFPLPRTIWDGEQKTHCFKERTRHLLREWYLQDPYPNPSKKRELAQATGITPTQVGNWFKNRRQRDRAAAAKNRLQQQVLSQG

[2] = molecular target: T2, SIX6 (Homo sapiens, UniProt O95475 114-200, L143V)
T2 sequence: T1 sequence with L30V, I54L

[3] = molecular target: T3, SIX6 (Homo sapiens, UniProt O95475 114-200, H141N)
T3 sequence: T1 sequence with H28N, I54L

[4] = molecular target: T4, SIX6 (Homo sapiens, UniProt O95475 114-200, T165P)
T4 sequence: T1 sequence with T52P, I54L

[5] = molecular target: T5, SIX6 (Homo sapiens, UniProt O95475 114-200, L167M)
T5 sequence: T1 sequence with I54M

[6] = molecular target: T6, SIX6 (Homo sapiens, UniProt O95475 114-200, L143M)
T6 sequence: T1 sequence with L30M, I54L

[7] = molecular target: T7, SIX6 (Homo sapiens, UniProt O95475 114-200, L143I)
T7 sequence: T1 sequence with L30I, I54L

[8] = molecular target: T8, SIX6 (Homo sapiens, UniProt O95475 114-200, T165G)
T8 sequence: T1 sequence with T52G, I54L

[9] = molecular target: T9, SIX6 (Homo sapiens, UniProt O95475 114-200, T139Q)
T9 sequence: T1 sequence with T26Q, I54L

[10] = molecular target: T10, SIX6 (Homo sapiens, UniProt O95475 114-200, T165A)
T10 sequence: T1 sequence with T52A, I54L

[11] = molecular target: T11, SIX6 (Homo sapiens, UniProt O95475 114-200, L167V)
T11 sequence: T1 sequence with I54V

[12] = molecular target: T12, SIX6 (Homo sapiens, UniProt O95475 114-200)
T12 sequence: T1 sequence with I54L

[13] = molecular target: T13, SIX6 (Homo sapiens, UniProt O95475 114-200, T165I)
T13 sequence: T1 sequence with T52I, I54L

Row | Sequence | binding signal [1] | binding signal [2] | binding signal [3] | binding signal [4] | binding signal [5] | binding signal [6] | binding signal [7] | binding signal [8] | binding signal [9] | binding signal [10] | binding signal [11] | binding signal [12] | binding signal [13]
1 | AGCGGGCC | 9.04 upbm affinity estimate (log intensity, higher = more binding, comparable within an allelic series) | 8.92 upbm affinity estimate (log intensity, higher = more binding, comparable within an allelic series) | 8.88 upbm affinity estimate (log intensity, higher = more binding, comparable within an allelic series) | 8.96 upbm affinity estimate (log intensity, higher = more binding, comparable within an allelic series) | 8.96 upbm affinity estimate (log intensity, higher = more binding, comparable within an allelic series) | 8.83 upbm affinity estimate (log intensity, higher = more binding, comparable within an allelic series) | 8.88 upbm affinity estimate (log intensity, higher = more binding, comparable within an allelic series) | 8.84 upbm affinity estimate (log intensity, higher = more binding, comparable within an allelic series) | 9.03 upbm affinity estimate (log intensity, higher = more binding, comparable within an allelic series) | 8.98 upbm affinity estimate (log intensity, higher = more binding, comparable within an allelic series) | 8.99 upbm affinity estimate (log intensity, higher = more binding, comparable within an allelic series) | 8.89 upbm affinity estimate (log intensity, higher = more binding, comparable within an allelic series) | 8.98 upbm affinity estimate (log intensity, higher = more binding, comparable within an allelic series)
2 | ATATCATG | 11.1 upbm affinity estimate (log intensity, higher = more binding, comparable within an allelic series) | 10.4 upbm affinity estimate (log intensity, higher = more binding, comparable within an allelic series) | 11.1 upbm affinity estimate (log intensity, higher = more binding, comparable within an allelic series) | 9.92 upbm affinity estimate (log intensity, higher = more binding, comparable within an allelic series) | 10.8 upbm affinity estimate (log intensity, higher = more binding, comparable within an allelic series) | 10.9 upbm affinity estimate (log intensity, higher = more binding, comparable within an allelic series) | 10.4 upbm affinity estimate (log intensity, higher = more binding, comparable within an allelic series) | 11.1 upbm affinity estimate (log intensity, higher = more binding, comparable within an allelic series) | 11.2 upbm affinity estimate (log intensity, higher = more binding, comparable within an allelic series) | 11 upbm affinity estimate (log intensity, higher = more binding, comparable within an allelic series) | 11 upbm affinity estimate (log intensity, higher = more binding, comparable within an allelic series) | 11 upbm affinity estimate (log intensity, higher = more binding, comparable within an allelic series) | 11 upbm affinity estimate (log intensity, higher = more binding, comparable within an allelic series)
3 | GGCGACCC | 8.98 upbm affinity estimate (log intensity, higher = more binding, comparable within an allelic series) | 8.85 upbm affinity estimate (log intensity, higher = more binding, comparable within an allelic series) | 9.03 upbm affinity estimate (log intensity, higher = more binding, comparable within an allelic series) | 8.9 upbm affinity estimate (log intensity, higher = more binding, comparable within an allelic series) | 8.99 upbm affinity estimate (log intensity, higher = more binding, comparable within an allelic series) | 9.09 upbm affinity estimate (log intensity, higher = more binding, comparable within an allelic series) | 8.97 upbm affinity estimate (log intensity, higher = more binding, comparable within an allelic series) | 9.01 upbm affinity estimate (log intensity, higher = more binding, comparable within an allelic series) | 9.15 upbm affinity estimate (log intensity, higher = more binding, comparable within an allelic series) | 9.04 upbm affinity estimate (log intensity, higher = more binding, comparable within an allelic series) | 8.91 upbm affinity estimate (log intensity, higher = more binding, comparable within an allelic series) | 9.01 upbm affinity estimate (log intensity, higher = more binding, comparable within an allelic series) | 9.02 upbm affinity estimate (log intensity, higher = more binding, comparable within an allelic series)
4 | CAGCGTGC | 9.15 upbm affinity estimate (log intensity, higher = more binding, comparable within an allelic series) | 9.01 upbm affinity estimate (log intensity, higher = more binding, comparable within an allelic series) | 9.08 upbm affinity estimate (log intensity, higher = more binding, comparable within an allelic series) | 9.06 upbm affinity estimate (log intensity, higher = more binding, comparable within an allelic series) | 9.05 upbm affinity estimate (log intensity, higher = more binding, comparable within an allelic series) | 9.23 upbm affinity estimate (log intensity, higher = more binding, comparable within an allelic series) | 9.08 upbm affinity estimate (log intensity, higher = more binding, comparable within an allelic series) | 9.19 upbm affinity estimate (log intensity, higher = more binding, comparable within an allelic series) | 9.15 upbm affinity estimate (log intensity, higher = more binding, comparable within an allelic series) | 9.11 upbm affinity estimate (log intensity, higher = more binding, comparable within an allelic series) | 9.05 upbm affinity estimate (log intensity, higher = more binding, comparable within an allelic series) | 9.14 upbm affinity estimate (log intensity, higher = more binding, comparable within an allelic series) | 9.05 upbm affinity estimate (log intensity, higher = more binding, comparable within an allelic series)
5 | AAGTGCGC | 8.9 upbm affinity estimate (log intensity, higher = more binding, comparable within an allelic series) | 9.07 upbm affinity estimate (log intensity, higher = more binding, comparable within an allelic series) | 8.88 upbm affinity estimate (log intensity, higher = more binding, comparable within an allelic series) | 9.2 upbm affinity estimate (log intensity, higher = more binding, comparable within an allelic series) | 9.05 upbm affinity estimate (log intensity, higher = more binding, comparable within an allelic series) | 9.11 upbm affinity estimate (log intensity, higher = more binding, comparable within an allelic series) | 9.08 upbm affinity estimate (log intensity, higher = more binding, comparable within an allelic series) | 9 upbm affinity estimate (log intensity, higher = more binding, comparable within an allelic series) | 9.05 upbm affinity estimate (log intensity, higher = more binding, comparable within an allelic series) | 8.96 upbm affinity estimate (log intensity, higher = more binding, comparable within an allelic series) | 8.99 upbm affinity estimate (log intensity, higher = more binding, comparable within an allelic series) | 9.04 upbm affinity estimate (log intensity, higher = more binding, comparable within an allelic series) | 9.04 upbm affinity estimate (log intensity, higher = more binding, comparable within an allelic series)
6 | CAGTGGCC | 8.99 upbm affinity estimate (log intensity, higher = more binding, comparable within an allelic series) | 8.9 upbm affinity estimate (log intensity, higher = more binding, comparable within an allelic series) | 8.99 upbm affinity estimate (log intensity, higher = more binding, comparable within an allelic series) | 9.04 upbm affinity estimate (log intensity, higher = more binding, comparable within an allelic series) | 8.93 upbm affinity estimate (log intensity, higher = more binding, comparable within an allelic series) | 8.95 upbm affinity estimate (log intensity, higher = more binding, comparable within an allelic series) | 8.95 upbm affinity estimate (log intensity, higher = more binding, comparable within an allelic series) | 9.02 upbm affinity estimate (log intensity, higher = more binding, comparable within an allelic series) | 8.99 upbm affinity estimate (log intensity, higher = more binding, comparable within an allelic series) | 8.94 upbm affinity estimate (log intensity, higher = more binding, comparable within an allelic series) | 9.05 upbm affinity estimate (log intensity, higher = more binding, comparable within an allelic series) | 8.95 upbm affinity estimate (log intensity, higher = more binding, comparable within an allelic series) | 8.94 upbm affinity estimate (log intensity, higher = more binding, comparable within an allelic series)
